Inconclusive results are not listed. The source made the active and inactive calls. Calls follow the shape of the dose curve; as a rule, active = well fitted curve in the direction sought with a large enough effect; inconclusive = small, poorly fitted or top-dose-only effect, or another doubt; inactive = no such curve, though single readings can be large or run the other way.
Test: qHTS Assay for Compounds Blocking the Interaction Between CBF-beta and RUNX1 for the Treatment of Acute Myeloid Leukemia: ME-1 cellular proliferation, SAR for Probe
Conditions: ME-1 cell proliferation, ATP luminescence, 48 h
Excerpt: NIH Chemical Genomics Center [NCGC] NIH Molecular Libraries Probe Production centers Network [MLPCN] MLPCN Grant: X01MH083259-01 Assay Submitter (PI): Paul Liu NCGC Assay Overview: Core Binding Factor (CBF) abnormalities are associated with 20-25% of all acute myeloid leukemias (AML), of which 5-10% are further sub classified as acute myelomonocytic leukemia with eosinophilia, also known as M4Eo in the FAB classification scheme. This subtype of leukemia is usually associated with chromosome 16 inversion (p13:q22). Chromosome 16 inversion results in formation of the fusion oncogene CBFB-MYH11, which encodes the fusion protein CBF-beta-SMMHC. […] It has been hypothesized that the interference of CBF-beta and RUNX1 binding could have therapeutic implications for patients with CBF mediated leukemias. We developed a CBF-beta and RUNX1 binding assay in AlphaScreenTM format and optimized it for high throughput screening to search for inhibitors. The goal of this project is to screen MLPCN's compound collection (MLSMR) for identifying the inhibitors of the interaction between CBF-beta and RUNX1 proteins as research probes. If these probes work well in the animal models, the ultimate goal of this project is to development a new drug treatment for this disease. The present assay assesses compounds ability to slow cellular proliferation in a CBFb dependent cell line, ME-1.
NCGC Assay protocol: 2uL/well media was dispensed per well into 1536-well white solid-bottom plates using Multidrop Combi dispenser. Subsequently, 23 nL/well compound solutions or DMSO controls were dispensed to the assay plates via a pintool workstation. […] The plates were incubated at 37 °C with 5% CO2 and 95% humidity for 48 hours, and then ATP content was measured following the addition of 4uL/well of ATPlite reagent and a 20 min incubation on a ViewLux plate reader.

| SMILES | Potency |
| --- | --- |
| CCN(CC)CCN1C(=O)CN=C(c2ccc[nH]2)c2cc(Cl)ccc21 | 137 µM (active) |
| CCN(CC)CCN1C(=O)CN=C(c2ccccn2)c2cc(Cl)ccc21 | 109 µM (active) |
| CN1C(=O)CN=C(c2ccc[nH]2)c2cc(Cl)ccc21 (tested in a mixture with another compound) | 27.4 µM (active) |

Reference: PubChem BioAssay AID504371 (National Center for Advancing Translational Sciences (NCATS), 2011)
